Assay results: PubChem BioAssay (NCATS)
Inconclusive results are not listed. Activity calls are given as the source filed them. The call rests on the fitted dose curve; in most records, active means well fitted curve in the direction sought with a large enough effect; inconclusive means small, poorly fitted or top-dose-only effect, or another doubt; inactive means no such curve, though single readings can be large; an effect the other way counts as inactive or inconclusive.

Tests used:
[1] = target: Rap guanine nucleotide exchange factor 3 (Homo sapiens) (UniProt O95398); assay: Confirmatory qHTS for agonist of cAMP-regulated guanine nucleotide exchange factor 3 (EPAC1) (AID 1645881);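 further: EPAC1 catalysed release of BODIPY-GDP from Rap1B seen as fluorescence loss; 100% = effect of cAMP agonist control; nearly all actives have a fitted effect of over 75% in size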
Rap guanine nucleotide exchange factor 3 (Homo sapiens), sequence (O95398 whole entry, looked up): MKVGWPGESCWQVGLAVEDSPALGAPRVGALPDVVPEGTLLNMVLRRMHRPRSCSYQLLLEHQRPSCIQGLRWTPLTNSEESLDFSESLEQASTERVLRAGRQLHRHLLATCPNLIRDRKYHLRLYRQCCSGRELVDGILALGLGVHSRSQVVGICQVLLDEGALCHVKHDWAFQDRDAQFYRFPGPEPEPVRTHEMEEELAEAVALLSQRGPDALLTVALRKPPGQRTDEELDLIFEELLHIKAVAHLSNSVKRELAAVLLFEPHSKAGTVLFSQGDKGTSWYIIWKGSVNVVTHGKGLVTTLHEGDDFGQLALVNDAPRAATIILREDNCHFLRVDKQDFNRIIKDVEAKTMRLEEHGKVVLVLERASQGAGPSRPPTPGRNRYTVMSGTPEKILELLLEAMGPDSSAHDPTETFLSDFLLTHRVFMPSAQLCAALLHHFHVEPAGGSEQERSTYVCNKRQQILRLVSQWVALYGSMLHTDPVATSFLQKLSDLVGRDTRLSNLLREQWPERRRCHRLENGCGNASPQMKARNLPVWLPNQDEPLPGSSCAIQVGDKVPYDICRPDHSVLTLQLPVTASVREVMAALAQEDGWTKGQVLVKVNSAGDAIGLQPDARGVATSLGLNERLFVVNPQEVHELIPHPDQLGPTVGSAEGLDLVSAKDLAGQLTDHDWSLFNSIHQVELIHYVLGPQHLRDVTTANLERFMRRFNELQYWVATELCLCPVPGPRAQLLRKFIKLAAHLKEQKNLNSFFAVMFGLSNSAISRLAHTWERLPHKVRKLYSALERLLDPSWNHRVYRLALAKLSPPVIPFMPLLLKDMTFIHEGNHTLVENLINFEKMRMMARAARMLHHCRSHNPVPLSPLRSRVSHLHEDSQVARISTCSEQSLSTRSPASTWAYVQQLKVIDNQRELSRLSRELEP

[2] = target: Rap guanine nucleotide exchange factor 4 (Homo sapiens) (UniProt Q8WZA2); assay: Confirmatory qHTS for agonist of cAMP-regulated guanine nucleotide exchange factor 4 (EPAC2) (AID 1645884);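 further: nucleotide exchange releases bodipy-GDP from Rap1 and this lowers its fluorescence; on the % scale 0 is the no-effect control and ±100 the full control effect; nearly all actives have a fitted effect of over 65% in size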
Rap guanine nucleotide exchange factor 4 (Homo sapiens), sequence (Q8WZA2 whole entry, looked up): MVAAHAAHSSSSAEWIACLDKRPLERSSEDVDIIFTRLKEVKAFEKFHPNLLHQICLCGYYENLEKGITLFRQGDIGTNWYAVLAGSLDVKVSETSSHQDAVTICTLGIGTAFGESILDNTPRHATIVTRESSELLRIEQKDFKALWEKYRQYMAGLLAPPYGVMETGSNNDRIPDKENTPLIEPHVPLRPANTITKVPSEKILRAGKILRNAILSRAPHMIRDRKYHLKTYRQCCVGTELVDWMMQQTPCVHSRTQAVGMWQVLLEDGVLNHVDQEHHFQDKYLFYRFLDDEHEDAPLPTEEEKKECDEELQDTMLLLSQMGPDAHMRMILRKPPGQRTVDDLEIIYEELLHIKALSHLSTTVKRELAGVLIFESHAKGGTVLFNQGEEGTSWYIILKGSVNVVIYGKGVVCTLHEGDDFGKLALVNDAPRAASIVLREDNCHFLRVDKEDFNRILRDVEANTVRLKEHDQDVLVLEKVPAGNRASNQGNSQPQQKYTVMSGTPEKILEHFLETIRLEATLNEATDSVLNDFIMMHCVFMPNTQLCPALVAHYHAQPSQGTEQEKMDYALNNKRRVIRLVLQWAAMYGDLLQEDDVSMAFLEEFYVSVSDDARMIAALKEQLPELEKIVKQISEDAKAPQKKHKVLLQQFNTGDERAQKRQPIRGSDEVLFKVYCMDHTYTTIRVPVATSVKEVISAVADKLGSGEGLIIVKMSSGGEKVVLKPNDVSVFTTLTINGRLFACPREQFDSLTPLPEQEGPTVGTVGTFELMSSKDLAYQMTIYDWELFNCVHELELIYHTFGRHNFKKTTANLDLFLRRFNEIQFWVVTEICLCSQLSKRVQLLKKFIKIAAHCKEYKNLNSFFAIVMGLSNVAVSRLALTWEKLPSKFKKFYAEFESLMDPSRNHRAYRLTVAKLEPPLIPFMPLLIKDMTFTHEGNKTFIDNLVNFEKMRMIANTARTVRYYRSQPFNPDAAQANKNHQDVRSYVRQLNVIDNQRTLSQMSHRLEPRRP

[3] = target: Rap guanine nucleotide exchange factor 3 (Homo sapiens) (UniProt O95398); assay: Counterscreen qHTS for antagonist of cAMP-regulated guanine nucleotide exchange factor 3 (EPAC1) (AID 1645888);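 further: fluorescence loss as bound BODIPY-GDP is released from Rap1B; % of control where 0% means no effect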
Method in brief: (§1)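 Measured: fluorescence of BODIPY-GDP bound to Rap1B, which falls as exchange proceeds. Conditions include 50 uM competing GDP, 5 and 30 min reads, and a later cAMP challenge for antagonist detection.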

[4] = target: Rap guanine nucleotide exchange factor 3 (Homo sapiens) (UniProt O95398); assay: Counterscreen qHTS for agonist of cAMP-regulated guanine nucleotide exchange factor 3 (EPAC1) (AID 1645889); further: % of control where 0% means no effect; nearly all actives have a fitted effect of over 40% in size
Method in brief: as §1

CCC(C)(C)c1ccc(Oc2ccc(N)cc2)cc1
inactive: Potency [1] | Potency [2] | Potency [3] | Potency [4]

Cc1ccc2c(CC(=O)OCc3cc(=O)n4c(n3)sc3ccccc34)coc2c1
inactive: Potency [1] | Potency [2] | Potency [3] | Potency [4]

O=C(CSc1n[nH]c(=O)[nH]c1=O)Nc1ccc2c(c1)C(=O)c1ccccc1C2=O
inactive: Potency [1] | Potency [2] | Potency [3] | Potency [4]

Cc1noc(C)c1COc1ccccc1C(=O)N(C)Cc1ccc(C(C)(C)C)cc1
inactive: Potency [1] | Potency [2] | Potency [3] | Potency [4]

CCOC(=O)[C@H]1[C@H]2COc3ccc(C)cc3[C@@H]2N2C(=O)c3cc(F)c(F)cc3NC(=O)[C@@]12C
inactive: Potency [1] | Potency [2] | Potency [3] | Potency [4]

COc1cnc(N(C)C)nc1Sc1cccc(Cl)c1
inactive: Potency [1] | activation [2] 2.02% [at 17.1 µM, percent relative to cAMP agonist control] | activity change, negative = inhibition [3] -24.7% [at 30.8 µM] | activation [4] -4.79% [at 30.8 µM]
